Results from PubChem BioAssay.
For part of these data: Entries with a potency or affinity are not part of this list. Active and inactive are the calls of the source.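 Rule for the calls, unless noted: active = membrane potential signal rise above negative control mean plus 3 SD in both duplicates, also active in the earlier TRPC4 screen; inactive = the rest.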

Legend:
[1] = test system: TRPC4 beta (transient receptor potential cation channel C4), mouse; test: activators of mouse TRPC4 channel, confirmation, cell-based, Fluo4 calcium, HEK293 TRPC4beta/mu-opioid, duplicates, 10 µM (AID 2426;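 active = fluorescence ratio normalized to control raised more than 50% in primary screen plus both repeat runs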;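 note: percent rise of integrated ratio over buffer wells lacking compound which define 0%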); conditions: Fluo4 calcium fluorescence, at 10 µM; active compounds read high
[2] = test system: transient receptor potential cation channel C4 beta (TRPC4), mouse; test: activators of mouse TRPC4 channel, confirmation, cell-based, second round, Fluo4, HEK293 TRPC4beta/mu-opioid, 1 µM (AID 2461;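 active = primary screen active and over 50% activation in each of two duplicate runs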;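 for activation: 0% = wells without test compound as baseline of integrated fluorescence ratio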); conditions: Fluo4 calcium fluorescence, at 1 µM; active compounds read high
[3] = test system: TRPC4 (transient receptor potential cation channel C4 beta), mouse; test: positive allosteric modulators of mouse TRPC4, confirmation, cell-based, second round, Fluo-4, HEK293 TRPC4beta/mu-opioid, 1 µM (AID 2554;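 active = primary screen hit whose fluorescence ratio, in both repeats, exceeds the weak agonist control mean by 3 SD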); conditions: DAMGO EC20, Fluo-4 calcium flux, at 1 µM; active compounds read high
[4] = test system: TRPC4 beta (transient receptor potential cation channel C4), mouse; test: positive allosteric modulators of mouse TRPC4, confirmation, cell-based, Fluo-4, HEK293 TRPC4beta/mu-opioid (AID 2555;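 active = primary screen hit whose calcium fluorescence ratio, in both repeats, exceeds the weak agonist control mean by 3 SD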); conditions: DAMGO EC20, Fluo-4 calcium flux, at 10 µM; active compounds read high
[5] = target: Short transient receptor potential channel 4 (Mus musculus) (UniProt Q9QUQ5); test: inhibitors of mouse TRPC4 channel, confirmation, cell-based, Fluo4, HEK293 TRPC4beta/mu-opioid (AID 2636;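 active = calcium signal cut by more than 3 SD below the full-agonist control yet still positive, in both repeats and the earlier primary screen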); conditions: DAMGO, Fluo4 calcium flux, at 10 µM; active compounds read high
Chain of Short transient receptor potential channel 4 (Mus musculus) (Q9QUQ5 whole entry, looked up): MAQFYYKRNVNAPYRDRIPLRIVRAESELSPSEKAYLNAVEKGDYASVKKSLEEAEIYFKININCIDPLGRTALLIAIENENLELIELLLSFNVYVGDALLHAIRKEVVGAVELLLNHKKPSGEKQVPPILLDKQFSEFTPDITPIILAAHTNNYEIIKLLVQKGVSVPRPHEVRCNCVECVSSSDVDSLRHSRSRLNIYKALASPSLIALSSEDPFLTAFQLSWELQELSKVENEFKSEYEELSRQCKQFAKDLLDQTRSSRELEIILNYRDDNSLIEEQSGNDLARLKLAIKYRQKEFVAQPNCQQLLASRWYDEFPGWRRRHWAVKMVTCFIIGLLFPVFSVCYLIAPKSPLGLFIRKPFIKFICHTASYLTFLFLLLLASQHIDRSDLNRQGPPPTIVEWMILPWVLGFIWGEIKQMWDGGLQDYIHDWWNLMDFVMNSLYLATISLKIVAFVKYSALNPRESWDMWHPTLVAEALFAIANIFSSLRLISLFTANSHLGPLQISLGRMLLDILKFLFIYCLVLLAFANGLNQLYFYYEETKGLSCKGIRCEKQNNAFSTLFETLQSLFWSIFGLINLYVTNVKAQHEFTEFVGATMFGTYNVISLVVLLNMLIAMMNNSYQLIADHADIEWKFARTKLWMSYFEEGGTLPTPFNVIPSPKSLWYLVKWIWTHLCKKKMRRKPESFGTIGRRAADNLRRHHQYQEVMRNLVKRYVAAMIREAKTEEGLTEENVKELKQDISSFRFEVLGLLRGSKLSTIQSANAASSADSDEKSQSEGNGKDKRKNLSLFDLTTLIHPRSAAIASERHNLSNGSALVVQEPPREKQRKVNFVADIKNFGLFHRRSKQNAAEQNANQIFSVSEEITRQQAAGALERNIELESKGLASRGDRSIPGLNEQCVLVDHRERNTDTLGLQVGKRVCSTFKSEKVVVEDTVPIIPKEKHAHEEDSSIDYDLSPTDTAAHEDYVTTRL

[6] = target: Short transient receptor potential channel 4 (Mus musculus) (UniProt Q9QUQ5); test: inhibitors of mouse TRPC4 channel, confirmation, cell-based, second round, Fluo4, HEK293 TRPC4beta/mu-opioid, 1 µM (AID 2637;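 active = calcium signal ratio cut to more than 3 SD under the fully stimulated control mean yet still positive, in both repeats and the primary screen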); conditions: Fluo4 calcium flux, DAMGO, at 1 µM; active compounds read high
[7] = target: Short transient receptor potential channel 4 (Mus musculus) (UniProt Q9QUQ5); test: TRPC4 positive allosteric modulators, dose response, cell-based, HEK293 TRPC4/mu-opioid, Fluo-4 calcium, EC20 DAMGO (AID 434941;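 active = earlier screen potentiator hit that boosts the TRPC4 ion channel at some dose, with a dose response; inactive = no potentiation, no dose response, or not a prior hit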;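 note: calcium entry triggered by an EC20 dose of DAMGO at the co-expressed mu-opioid receptor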)
[8] = target: Short transient receptor potential channel 4 (Mus musculus) (UniProt Q9QUQ5); test: mouse TRPC4 channel inhibitors, dose response, cell-based, HEK293 TRPC4/mu-opioid, Fluo-4 calcium (AID 434942;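 active = primary screen inhibitor hit that blocks the TRPC4 channel at some tested dose, yielding a dose curve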)
[9] = target: Short transient receptor potential channel 6 (Mus musculus) (UniProt Q61143); test: inhibition of mouse TRPC6 channel, confirmation, selectivity assay for TRPC4 inhibitor project, cell-based, HEK293, membrane potential dye, duplicate (AID 434948;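 active = active in primary screen and both duplicates, each dropping signal beyond three positive-control SD with fluorescence still positive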); conditions: HEK293 TRPC6, membrane potential dye fluorescence, at 10 µM, stimulated with maximal-effect acetylcholine; active compounds read high
Chain of Short transient receptor potential channel 6 (Mus musculus) (Q61143 whole entry, looked up): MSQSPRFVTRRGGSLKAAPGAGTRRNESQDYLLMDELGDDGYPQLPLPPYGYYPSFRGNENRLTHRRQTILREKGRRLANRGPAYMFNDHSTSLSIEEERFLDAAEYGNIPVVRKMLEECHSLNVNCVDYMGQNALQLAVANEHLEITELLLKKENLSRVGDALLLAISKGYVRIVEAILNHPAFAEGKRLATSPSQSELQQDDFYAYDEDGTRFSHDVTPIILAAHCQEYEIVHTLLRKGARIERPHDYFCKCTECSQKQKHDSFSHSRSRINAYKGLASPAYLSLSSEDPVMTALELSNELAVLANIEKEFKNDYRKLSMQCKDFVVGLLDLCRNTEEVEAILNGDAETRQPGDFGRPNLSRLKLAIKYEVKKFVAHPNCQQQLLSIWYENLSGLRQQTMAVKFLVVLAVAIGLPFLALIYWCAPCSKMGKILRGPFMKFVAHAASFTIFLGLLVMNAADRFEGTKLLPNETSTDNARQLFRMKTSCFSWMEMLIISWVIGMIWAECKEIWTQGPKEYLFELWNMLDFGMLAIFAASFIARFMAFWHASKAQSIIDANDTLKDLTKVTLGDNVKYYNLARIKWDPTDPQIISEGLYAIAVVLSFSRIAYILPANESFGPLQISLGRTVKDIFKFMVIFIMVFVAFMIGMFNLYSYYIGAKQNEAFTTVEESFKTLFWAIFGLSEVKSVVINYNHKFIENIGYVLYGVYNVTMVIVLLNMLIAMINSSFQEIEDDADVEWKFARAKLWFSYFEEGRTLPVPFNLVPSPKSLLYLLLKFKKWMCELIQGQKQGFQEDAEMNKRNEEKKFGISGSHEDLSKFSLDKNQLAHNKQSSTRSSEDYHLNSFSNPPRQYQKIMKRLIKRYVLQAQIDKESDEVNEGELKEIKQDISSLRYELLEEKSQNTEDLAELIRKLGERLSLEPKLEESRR

[10] = target: Short transient receptor potential channel 6 (Mus musculus) (UniProt Q61143); test: activation of mouse TRPC6 channel, confirmation, selectivity assay for TRPC4 activator project, cell-based, HEK293, membrane potential dye, duplicate (AID 434950); conditions: HEK293 TRPC6, membrane potential fluorescence, at 10 µM; active compounds read high;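 for activation: 0% = buffer only wells and 100% = acetylcholine maximal-effect wells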
[11] = target: Short transient receptor potential channel 6 (Mus musculus) (UniProt Q61143); test: TRPC6 potentiation by TRPC4 potentiator hits, confirmation, selectivity assay for TRPC4 potentiator project, HEK293 cells, membrane potential dye, duplicate (AID 434952;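 active = compound raising the membrane signal above positive-control mean plus 3 SD in both repeats, and a primary screen hit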); conditions: HEK293 TRPC6, membrane potential dye fluorescence, at 10 µM, maximal acetylcholine added after compound; active compounds read high
[12] = target: Short transient receptor potential channel 4 (Mus musculus) (UniProt Q9QUQ5); test: calcium flux activators in TRPC4/5HT1a cells, counter-screen for TRPC4 activator project, cell-based, second counter screen, HEK293 TRPC4/5HT1a, Fluo-4 (AID 434977;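 active = calcium signal rise above buffer-control mean plus 5 SD in both duplicates, and also a hit in the primary screen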;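 for activation: plate controls were assay buffer for no effect and maximal serotonin response for full effect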); conditions: Fluo-4 calcium flux, at 10 µM; active compounds read high
[13] = calcium flux inhibitors in TRPC4/5HT1a cells, confirmation, counter-screen for TRPC4 inhibitor project, cell-based, second counter screen, HEK293 TRPC4/5HT1a, Fluo-4 (AID 434978;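 active = primary screen active whose calcium signal fell more than 3 SD beyond the full-serotonin control mean in both duplicate plates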;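 note: serotonin given first at submaximal then at maximal dose after compound preincubation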); conditions: Fluo-4 calcium flux, at 10 µM, serotonin added to trigger calcium flux; active compounds read high
[14] = test system: TRPC4 (mouse), co-expressed with 5HT1a in HEK293; test: calcium flux potentiators in TRPC4/5HT1a cells, confirmation, counter-screen for TRPC4 potentiator project, cell-based, second counter screen, HEK293 TRPC4/5HT1a, Fluo-4 (AID 434979;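 active = signal rise over 3 SD above mean of control wells given weak agonist, in both repeats and first screen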); conditions: Fluo-4 calcium flux, at 10 µM, serotonin added at its EC20 dose; active compounds read high
[15] = calcium flux activation in mu-opioid HEK293 cells, confirmation, counter-screen for TRPC4 activator project, cell-based, HEK293 mu-opioid receptor line (AID 449723;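 active = hit in primary screen, with calcium signal over 5 SD above buffer well mean in both duplicates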;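 note: counter screen cells carry the mu-opioid receptor alone and lack TRPC4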); conditions: Fluo-4 calcium fluorescence, at 10 µM; active compounds read high
[16] = calcium flux enhancement in mu-opioid HEK293 cells, confirmation, counter-screen for TRPC4 allosteric potentiator project, cell-based, HEK293 mu-opioid receptor line (AID 449724;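 active = calcium signal rise more than 3 SD above the low-dose agonist control mean, in both duplicate plates and the primary screen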); conditions: Fluo-4 calcium flux, at 10 µM, compound added before EC20 DAMGO stimulus; active compounds read high

Measured: activation

O=C(CN1CCN(c2ncc(C(F)(F)F)cc2Cl)CC1)N1CCN(c2ncc(C(F)(F)F)cc2Cl)CC1
active: [1] 128% | [12] 42%
inactive: all other assays above

NC1=NC2(CCN(Cc3ccccc3)CC2)n2c(nc3ccccc32)N1
active: [1] 54%
inactive: all other assays above

CN(C)CCNC(=O)c1c(NC(=O)c2ccccc2)sc2c1CCCC2
active: [1] 161%
inactive: all other assays above

CCOC(=O)C1(Cc2cccc(F)c2)CCN(Cc2cnn(CC)c2C)CC1
active: [1] 100% | [2] 94% | [10] 64%
inactive: all other assays above

Cc1cc(C)cc(NC(=S)N2CCN(c3ncc(C(F)(F)F)cc3Cl)CC2)c1
active: [1] 105% | [10] 25% | [12] 49.6%
inactive: all other assays above

COc1cc(OC)cc(C(=O)NC(=S)NNC(=O)Cc2cccs2)c1
active: [1] 101% | [12] 58.2% | [15] 20.6%
inactive: all other assays above

COC(=O)NCC(c1ccc2c(c1)OCO2)N1CCN(c2ccc(OC)cc2)CC1 (stereo not given)
active: [1] 85%
inactive: all other assays above

CC(C)C1CC(CCNCc2ccc(N(C)C)cc2)(c2ccccc2)CCO1 (stereo not given)
active: [1] 185% | [10] 29% | [12] 31.2%
inactive: all other assays above

CCCCN(CC)CCCNC(=O)Cn1nc(Cc2cccnc2)c2ccccc2c1=O
active: [1] 86% | [12] 28.3%
inactive: all other assays above

CCOC(=O)C1(Cc2ccccc2)CCN(Cc2cn[nH]c2-c2ccccc2)CC1
active: [1] 192% | [10] 76%
inactive: all other assays above

O=C(O)C1C2C=CC(C2)C1C(=O)NC1CCN(Cc2ccccc2)CC1 (stereo not given)
active: [1] 155% | [10] 32% | [12] 44.3%
inactive: all other assays above

COc1ccc(C(CNC(=O)CCOc2ccccc2)N(C)C)cc1 (stereo not given)
active: [1] 145% | [2] 77% | [10] 45%
inactive: all other assays above

CC(C)Cc1ccc(CN2CCCC(NC(=O)CCn3cnnn3)C2)cc1 (stereo not given)
active: [1] 111% | [12] 27.9%
inactive: all other assays above

Cc1ccc(C)c(-n2cc(CNCCCn3cccn3)c(-c3ccccc3)n2)c1
active: [1] 288% | [2] 129% | [10] 48.5% | [12] 29.9%
inactive: all other assays above

CN(CCc1ccccn1)C(=S)Nc1cccc(S(=O)(=O)N(C)C)c1
active: [1] 111% | [12] 53.6%
inactive: all other assays above
